Results taken from PubChem BioAssay AID2221 (Broad Institute, 2009).
The campaign covered roughly 290,000 compounds. About 2,200 (0.76%) were called active. This excerpt belongs to a sample that is enriched for actives. A number with no mark means an inactive call. Cut-off read from the data, not from the text of the source: active = inhibition above about 30%; inconclusive = no clear call, values can overlap the other calls; inactive = below that.

These compounds were tested against Protein RecA (Mycobacterium tuberculosis (strain ATCC 25618 / H37Rv)) (UniProt P9WHJ3) (assay: Mtb RecA intein splicing inhibitors, primary screen, biochemical, fluorescence, HTS (AID 2221;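 note: 0% = vehicle wells and 100% = reference inhibitor control wells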)). Conditions: cell-free RecA intein splicing, stronger effect = higher value, concentration not given here.
Protein RecA (Mycobacterium tuberculosis (strain ATCC 25618 / H37Rv)), sequence (P9WHJ3 whole entry, looked up): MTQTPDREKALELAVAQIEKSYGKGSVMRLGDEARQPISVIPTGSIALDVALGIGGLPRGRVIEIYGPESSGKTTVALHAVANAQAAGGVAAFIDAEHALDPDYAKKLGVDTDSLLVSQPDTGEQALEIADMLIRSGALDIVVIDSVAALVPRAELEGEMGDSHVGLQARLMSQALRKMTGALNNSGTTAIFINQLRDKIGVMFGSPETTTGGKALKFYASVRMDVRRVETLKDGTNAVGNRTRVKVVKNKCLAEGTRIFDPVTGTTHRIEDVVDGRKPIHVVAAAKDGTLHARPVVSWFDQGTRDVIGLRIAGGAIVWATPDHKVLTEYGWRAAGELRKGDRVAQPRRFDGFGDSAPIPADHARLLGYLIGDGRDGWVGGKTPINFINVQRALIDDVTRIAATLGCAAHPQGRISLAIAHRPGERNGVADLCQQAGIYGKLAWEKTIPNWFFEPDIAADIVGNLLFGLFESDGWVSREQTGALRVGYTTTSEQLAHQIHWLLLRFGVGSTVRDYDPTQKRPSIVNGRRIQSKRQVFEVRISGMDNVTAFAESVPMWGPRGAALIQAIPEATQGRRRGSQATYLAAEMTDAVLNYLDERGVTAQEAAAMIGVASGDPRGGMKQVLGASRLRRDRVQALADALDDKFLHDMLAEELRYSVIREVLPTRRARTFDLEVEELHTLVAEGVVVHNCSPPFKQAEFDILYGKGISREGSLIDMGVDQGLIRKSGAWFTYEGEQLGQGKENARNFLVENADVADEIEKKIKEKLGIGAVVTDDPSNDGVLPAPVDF

Row | Structure (SMILES) | inhibition
1 | CCCc1nnc(NC(=O)CCC(=O)NC2CC2)s1 | -1.59%
2 | S=c1[nH]nc(-c2ccc(Cl)cc2)n1CC1CCCO1 (stereo not drawn) | -1.85%
3 | Cc1cc(C)n2nc(C(=O)NC(C)(C)C)nc2n1 | -3.67%
4 | CCn1c(=N)n(CC(=O)c2cccc(OC)c2)c2ccccc21 | 5.77%
5 | Cc1noc(C)c1C(=O)N1CCOCC1 | 1.19%
6 | CCNC(=O)CSc1nc(-c2ccccc2)cs1 | 0.44%
7 | Cc1c(Cl)cccc1NC(=O)CCC(=O)N/N=C/c1ccco1 | -1.26%
8 | CCC(c1nnnn1Cc1ccccc1)N(Cc1cc2cc(OC)ccc2[nH]c1=O)CC1CCCO1 (stereo not drawn) | -10.9%
9 | O=C(Nc1n[nH]c(C(F)(F)F)n1)c1cccs1 | 51.9% (active)
10 | CCOC(=O)N1CCN(C(c2cccnc2)c2ccc3cccnc3c2O)CC1 (stereo not drawn) | 9.76%
11 | CC1CN(C(=O)CCC(=O)NCCCN2CCC(Cc3ccccc3)CC2)c2cc(Cl)ccc2O1 (stereo not drawn) | 4.67%
12 | CC1(N2CCOCC2)CC2(O)C(=[N+]1[O-])CCc1nonc12 (stereo not drawn) | 59.8% (active)
13 | COc1ccc(-c2nnc(SCc3cccnc3)o2)cc1 | -3.4%
14 | COc1ccc2sc(N(CCCN(C)C)C(=O)c3ccc(S(=O)(=O)N(C)C4CCCCC4)cc3)nc2c1 | 2.28%
15 | CCSc1ncc(Cl)c(C(=O)Nc2cc(C)ccc2C)n1 | -2.65%
16 | CCOC(=O)c1c(NC(=O)CCl)sc(C(=O)N(CC)CC)c1C | 46.7% (active)
17 | COCc1[nH]nc2c1C(C1C=CCCC1)C(C#N)=C(N)O2 (stereo not drawn) | -0.266%
18 | O=C(O)/C=C/C(=O)Nc1ccc(F)cc1F | 0.519%
19 | Cc1[nH][nH]c(=O)c1C(c1ccc2c(c1)OCO2)c1c(C)[nH][nH]c1=O | 97.8% (active)
20 | O=C(OCC(=O)N(CCc1ccccc1)Cc1ccccc1)c1ccccc1[N+](=O)[O-] | 18.8%
21 | Cc1ccc(Cl)cc1NC(=O)C1CCN(S(C)(=O)=O)CC1 | 4.05%
22 | O=C(O)c1cccc(N2C(=O)Nc3ccccc3N2O)c1 | -5.4%
23 | Cc1ccc(-c2nnc(Nc3ccc(C(=O)N(C)C)cc3)c3ccccc23)cc1S(N)(=O)=O | -0.54%
24 | COc1cc(C(=O)NCc2ccc3c(c2)cc(C)n3C)cc(OC)c1OC | 1.47%

Row | Structure (SMILES) | inhibition
25 | COC(=O)c1cn(C(=O)c2ccc(Cl)cc2)c2ccccc12 | -1.64%
26 | CC(=O)c1sc(NC(=O)C2=NN(c3ccccc3)C(=O)CC2)nc1C | -1.59%
27 | CC(Oc1cc2oc(=O)c3c(c2cc1Cl)CCCC3)C(=O)NCc1ccncc1 (stereo not drawn) | 0.148%
28 | COc1cccc(/C=N/Nc2cc(C)nc(-c3ccccc3O)n2)c1O | 38.8% (active)
29 | CC1(C)CC(=O)c2cnc3nc4ccccc4n3c2C1 | -0.669%
30 | COc1ccc(/C=C2/C(=O)N(c3ccccc3)N=C2C)c(OC)c1 | 70% (active)
31 | COc1ccc(C2/C(=C(/O)c3ccccc3)C(=O)C(=O)N2C)c(OC)c1 (stereo not drawn) | 1.48%
32 | O=C(Oc1ccccc1C(=S)N1CCCCC1)c1cc([N+](=O)[O-])cc([N+](=O)[O-])c1 | 28.1%
33 | CCCc1[nH]nc2c1C(c1ccc(Br)s1)C(C#N)=C(N)O2 (stereo not drawn) | 56% (active)
34 | CCOc1ccc(NC(=O)c2nc(SCC)ncc2Cl)cc1 | -3.31%
35 | O=C(CN1CCc2cc3c(cc2C1)OCCCO3)Nc1ccccc1 | 1.99%
36 | O=C(CCC(=O)N/N=C/c1ccc(Br)o1)N/N=C/c1ccc(Br)o1 | -0.217%
37 | Cc1cc(/C=C2/SC(=O)N(CC(=O)OC(C)C)C2=O)c(C)n1C | -2.4%
38 | CC(Oc1cccc(Cl)c1)C(=O)NC1CC(C)(C)NC(C)(C)C1 (stereo not drawn) | 1.06%
39 | COCC(C)OC(=O)c1c(N)n(CCCN2CCOCC2)c2nc3ccccc3nc12 (stereo not drawn) | -97.2%
40 | O=C(N/N=C\c1cc(Br)c(Br)o1)C1COc2ccccc2O1 (stereo not drawn) | 0.81%
41 | Cc1ccc(OCc2nc3ccccc3n2C)cc1 | 1.88%
42 | O=C(CN1CCN(C(=S)NC2CCCC2)CC1)Nc1ccc(Oc2ccccc2)cc1 | 5.42%
43 | O=C(CN(C(=O)CNC(=O)c1cccs1)c1cccc(F)c1)NC1CCCCC1 | 2.36%
44 | Cc1cccc(NC(=S)Nc2ccc3cn[nH]c3c2)c1 | 3.44%
45 | Cc1ccc(SCCSc2ncccn2)cc1 | -1.76%
46 | COc1ccc(N2CC(C(=O)NCCS(=O)(=O)N3CCN(c4ccccc4)CC3)CC2=O)cc1 (stereo not drawn) | -1.96%
47 | Cc1[nH]n(C)c(=O)c1C(=O)c1c(-c2c(Cl)cccc2Cl)noc1C | 77.1% (active)
48 | O=C(CCCN1C(=O)/C(=C/c2ccccc2)SC1=S)Nc1ccc(O)cc1 | 45.1% (active)
